Screening results (PubChem BioAssay)
Pol iota inh – DNA polymerase iota (human) inhibition; Q9UNA4; Pol iota fluorescent replication assay, 10 min; Potency, µM (highest dose often 115 µM), without a hit: at the highest dose activity, negative = inhibition, hits mostly inhibitors; actives 1% (n = 390,000)
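Pol iota at 10 nM preincubated 15 min with compounds at room temperature; reaction started with fluorescent substrate, 50 nM final. Fluorescence read kinetically at 0 and 10 min; buffer-only wells as negative control.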
Pol beta inh – DNA polymerase beta (human) inhibition; P06746; Pol beta primer extension/strand displacement, fluorescence kinetic; Potency, µM (series often up to 114 µM), for the others: top-dose activity change, negative = inhibition, hits mostly inhibitors; actives 1.3% (n = 340,000); also: % is scaled to controls: 0 for no effect and ±100 for the full control effect
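Values derive from four-parameter Hill fits of normalized kinetic data: reads at 0 and 10 min following addition of 50 nM substrate to 10 nM Pol beta preincubated 15 min with compound.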
Pol eta inh-1 – DNA polymerase eta (human) inhibition; Q9Y253; recombinant Pol eta, fluorescent DNA replication assay; Potency, µM (top dose mostly 114 µM), inactives show top-dose activity change, negative = inhibition, hits mostly inhibitors; actives 1.2% (n = 390,000); also: % is scaled to controls: 0 for no effect and ±100 for the full control effect
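Fluorescent replication assay: 50 nM final substrate added after a 15 min room-temperature compound preincubation with 10 nM enzyme. Signal taken at 0 min and again at 10 min.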
FEN1 inh-1 – blocks human flap endonuclease 1; actives 0.35% (n = 390,000); Recombinant FEN1 flap cleavage, fluorescence, 15 min; Potency, µM (top dose mostly 114 µM), without a hit: at the highest dose activity change, negative = inhibition, actives largely listed as inhibitors; AID 588795; P39748; also: % is scaled to controls: 0 for no effect and ±100 for the full control effect; nearly all actives have a fitted effect of over 65% in size
Target sequence (P39748 whole entry, looked up): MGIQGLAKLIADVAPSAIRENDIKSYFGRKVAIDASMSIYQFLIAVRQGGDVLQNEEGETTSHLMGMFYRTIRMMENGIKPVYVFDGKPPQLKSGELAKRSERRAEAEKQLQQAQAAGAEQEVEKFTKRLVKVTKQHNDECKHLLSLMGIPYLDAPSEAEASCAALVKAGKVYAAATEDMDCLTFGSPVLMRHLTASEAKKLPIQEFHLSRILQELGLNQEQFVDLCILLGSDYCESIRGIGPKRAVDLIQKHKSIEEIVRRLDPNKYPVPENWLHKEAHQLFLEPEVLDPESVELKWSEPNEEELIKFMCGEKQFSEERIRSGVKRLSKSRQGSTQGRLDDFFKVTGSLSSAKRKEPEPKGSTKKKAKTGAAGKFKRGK
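Potency values derive from four-parameter Hill fits of normalized qHTS data. The reaction used 10 nM FEN1 preincubated 15 min at room temperature with compound, then 50 nM DNA substrate, read at 0 and 15 min.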
WRN helicase inh – blocks human WRN helicase; Q14191; WRN helicase unwinding, fluorescent forked duplex, kinetic; Potency, µM (series often up to 114 µM), for inactives: top-dose activity change, negative = inhibition, most hits filed as inhibitors; actives 0.46% (n = 360,000); AID 651768; also: % is scaled to controls: 0 for no effect and ±100 for the full control effect; nearly all actives have a fitted effect of over 55% in size
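Kinetic red-fluorescence monitoring (525/598 nm) tracks WRN helicase activity after 100 nM fluorophore-quencher forked duplex and 2 mM ATP are added to 20 nM enzyme pretreated 15 min at room temperature with compound.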
Pol kappa inh-1 – inhibitors of human DNA polymerase kappa; AID 588579; Potency, µM (doses to about 107 µM), for inactives: at the top dose activity, negative = inhibition, hits mostly inhibitors; actives 0.53% (n = 400,000); Q9UBT6; purified Pol kappa, fluorescent DNA synthesis assay, 10 min; also: % is scaled to controls: 0 for no effect and ±100 for the full control effect
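First, compounds were pin-transferred onto 10 nM Pol kappa. After 15 min at room temperature, substrate was added to 50 nM final. Fluorescence was then measured kinetically at 0 and 10 min.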
Pol kappa inh-2 – Pol kappa (human) inhibition, cherry-pick confirmation; actives 76% (n = 920); shares compounds with Pol eta inh-1; Potency, µM, usual class: inhibitors; purified Pol-kappa, fluorescent strand-displacement substrate
Pol eta inh-2 – Pol eta (human) inhibition, cherry-pick confirmation; shares compounds with Pol eta inh-1; Pol eta primer extension, TAMRA/BHQ fluorescence, 10 min; Potency, µM, usual class: inhibitors; actives 64% (n = 2,600); AID 720502
FEN1 inh-2 – FEN1 inhibition, cherry-pick retest | shares compounds with FEN1 inh-1 | FEN1 flap cleavage, TAMRA/BHQ2 fluorogenic DNA substrate | Potency, µM, hits mostly inhibitors | actives 79% (n = 880); also: nearly all actives have a fitted effect of over 60% in size
Numbers without * were called inactive; ? = inconclusive; . = no result shown; [ ] = dose if it differs, or a comment. Compounds with a hit are over-represented: about 2.4% of the library has one in this group of screens. Calls follow the shape of the dose curve; as a rule, active = well fitted curve in the direction sought with a large enough effect; inconclusive = small, poorly fitted or top-dose-only effect, or another doubt; inactive = no such curve, though single readings can be large; an effect the other way counts as inactive or inconclusive. Potency is read from the fitted curve at half-maximal effect.

SMILES	Pol iota inh	Pol beta inh	Pol eta inh-1	FEN1 inh-1	WRN helicase inh	Pol kappa inh-1	Pol eta inh-2	FEN1 inh-2	others
O=C(O)c1ccccc1C(=O)c1ccc2oc(=O)[nH]c2c1	?	.	22µM*	-1%	-4%[11.6 µM]	?	38*	.	Pol kappa inh-2=?
CCc1ccc(S(=O)(=O)Nc2cc(SCC(=O)O)c(O)c3ccccc23)cc1	5.6µM*	?	50µM*	?	45µM*	?	?	60*
Oc1ccc(Oc2ccc(Oc3ccc(O)cc3)cc2)cc1	21%	-12%	-27%	1%	-1%	0%	.	.
O=C1NC(=Nc2ccccc2Cl)S/C1=C\c1cc([N+](=O)[O-])ccc1O	35µM*	?	79µM*	?	-27%	?	.	?	Pol kappa inh-2=?
CN(C)c1ccc2nc3ccc(=O)cc-3sc2c1	.	.	40µM*	.	56µM*	.	?	43*
COc1cc(/C=C2\SC(=S)N(c3cccnc3)C2=O)ccc1O	?	?	4%	-25%	?	?	.	.
COc1ccc2ccccc2c1/C=N/Nc1cccc(C(=O)O)c1	78%	-21%	7%	-6%	-32%	-32%	.	.
COc1ccc(-c2cn3c(n2)sc2cc(C(=O)NCCCN4CCCCCC4)ccc23)cc1	17%	0%	?	-4%	.	-35%	.	38*	Pol kappa inh-2=?
CCc1ccc2nc(NC(=O)c3ccc(N4C(=O)CCC4=O)cc3)sc2c1	7%	27%	-15%	-2%	-2%	-14%	.	.
COc1cc(/C=C2\SC(=S)N(NS(=O)(=O)c3ccc(C)cc3)C2=O)ccc1O	40µM*	40µM*	?	-26%	45µM*	?	.	67*	Pol kappa inh-2=?
CC(=O)NCCNc1nc(-c2cccnc2)nc2ccccc12	.	.	.	.	.	4%[60.1 µM]	.	.
S=C(NCCCc1cnc[nH]1)NCCCN(CCc1ccccc1)c1ccc(Br)cn1	-10%	.	.	?	.	-9%	.	.
NCCCN(Cc1ccccc1)c1ccc(Br)cn1	4%	.	.	-5%	.	-2%	.	.
CC(=O)c1cc(-c2ccccc2)n(CCC(=O)Nc2cc(C)cc(C)c2)c1C	2%	3%	-8%	-6%	.	-20%[60.1 µM]	.	.
O=C(N/N=C/c1cc(Cl)cc([N+](=O)[O-])c1O)c1ccccc1NS(=O)(=O)c1cccs1	?	-5%	?	-33%	-18%[11.6 µM]	-9%	?	.
N#CCSc1nnc(SCC#N)s1	?	?	20µM*	-6%	?	?	76*	.
Cc1ccc(-c2cc(C(=O)N/N=C/c3ccccc3)n[nH]2)o1	12%	?	-2%	4%	4%	0%	.	.
COc1ccc(-c2ccc(OC)c(OC)c2OC)c(OC)c1OC	8%	.	-10%	2%	4%	-5%	.	.
COC/C=C/C1=CC2=CC(=O)C(C)(OC(=O)C3CCCC3)C(=O)C2=CO1 (stereo not drawn)	?	40µM*	20µM*	40µM*	79µM*	50µM*	48*	.
Cc1ccccc1C1CC(=O)Oc2cc(C)c(Cl)c(C)c21 (stereo not drawn)	.	.	.	.	.	-15%	.	.
COc1ccccc1N1CCN(Cc2cc3c(cc2[N+](=O)[O-])OCO3)CC1	?	0%	0%	-22%	-3%	-8%	.	.
CC(=O)NC1=CC(=O)c2nonc2C1=O	-84%	.	.	-53%	.	?	.	.
